From PubChem BioAssay (NCATS)
Where “and” joins values, the source holds several entries; their conditions need not be identical. Equal values may be shown once. Inconclusive results are not listed. Entries that show only a call come without a potency. Where a structure was tested more than once in an assay, its records may differ in their call. Calls of active or inactive are those of the source. The call rests on the fitted dose curve; in most records, active means well fitted curve in the direction sought with a large enough effect; inconclusive means small, poorly fitted or top-dose-only effect, or another doubt; inactive means no such curve, though single readings can be large; an effect the other way counts as inactive or inconclusive.

Tests used:
[1] = target: Cytochrome P450 3A7 (Homo sapiens) (UniProt P24462); experiment: Cytochrome P450 family 3 subfamily A member 7 (CYP3A7) small molecule antagonists: luciferase biochemical qHTS assay (AID 1963596); conditions: P450-Glo CYP3A7 enzyme luminescence, 1 h; series mostly up to 57.4 µM; further: nearly all actives have a fitted effect of over 40% in size
Chain of Cytochrome P450 3A7 (Homo sapiens) (P24462 whole entry, looked up): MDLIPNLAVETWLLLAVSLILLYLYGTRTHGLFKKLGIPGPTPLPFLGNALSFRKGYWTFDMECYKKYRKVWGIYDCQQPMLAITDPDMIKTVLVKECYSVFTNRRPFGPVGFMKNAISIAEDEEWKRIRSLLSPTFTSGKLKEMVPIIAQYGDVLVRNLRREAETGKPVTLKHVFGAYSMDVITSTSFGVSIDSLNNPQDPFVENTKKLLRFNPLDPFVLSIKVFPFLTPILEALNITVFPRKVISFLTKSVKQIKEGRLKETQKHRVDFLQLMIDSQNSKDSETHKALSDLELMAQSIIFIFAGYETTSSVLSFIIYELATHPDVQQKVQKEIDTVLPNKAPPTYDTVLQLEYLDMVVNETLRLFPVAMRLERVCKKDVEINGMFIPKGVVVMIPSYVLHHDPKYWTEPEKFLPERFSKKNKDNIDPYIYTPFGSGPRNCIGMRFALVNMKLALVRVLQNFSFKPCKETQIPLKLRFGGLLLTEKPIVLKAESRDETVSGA
Summary of the method: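 In this luminescent screen, enzyme and proluciferin substrate meet test compound for 10 min before NADPH regeneration solution drives a 1 h room-temperature reaction; detection reagent halts turnover and luminescence is read 20 min later.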

[2] = Viability qHTS for spleen associated tyrosine kinase inhibitor (SYKi) naive MV4-11 cells (AID 1963823); conditions: MV4-11 AML viability, CellTiter-Glo luminescence, 72 h; series mostly up to 45 µM; further: nearly all actives have a fitted effect of over 40% in size
Summary of the method: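 In this viability screen, compounds acted on SYK inhibitor naive MV4-11 cells for three days (72 hr, 37 C). Remaining viable cells were measured by CellTiter-Glo luminescence following a 10 min room-temperature development.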

[3] = Viability qHTS for spleen associated tyrosine kinase inhibitor (SYKi) drug resistant MV4-11 cells (AID 1963824); conditions: SYKi-resistant MV4-11 viability, CellTiter-Glo, 72 h; series mostly up to 45 µM; further: nearly all actives have a fitted effect of over 35% in size
Summary of the method: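 SYK-inhibitor-resistant MV4-11 AML cells were seeded at 500 per well onto compound and cultured 72 hours (37 °C, 5% CO2). CellTiter-Glo was then added, and after 10 min at room temperature, luminescence gave viability.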
Potency means the concentration at half of the fitted maximal effect.

Row | Compound | Potency [1] | Potency [2] | Potency [3] | activity change, negative = inhibition [1] | viability (% of control) [2] | viability, % of control [3]
1 | C=C1[C@H](CO)[C@@H](O)C[C@@H]1n1cnc2c(=O)[nH]c(N)nc21 | inactive | inactive and 16.4 µM (active) | inactive | – | – | –
2 | O=C(O)[C@@H](O)[C@H](O)[C@H](O)[C@@H](O)C(=O)O | inactive | inactive | inactive | – | – | –
3 | O=C(c1ccc(F)cc1)C1CCN(CCn2c(=O)nc3n(c2=O)CCCC3)CC1 | inactive | inactive | inactive | – | – | –
4 | CCCCOC(=O)NC(=O)C1c2ccccc2Oc2ccccc21 | inactive | inactive | inactive | – | – | –
5 | CN(c1ccc(NC(=O)Nc2ccccc2)cc1)S(=O)(=O)c1cnn(-c2ccc(F)cc2)c1 | inactive | 16.4 µM (active) | 23.1 µM (active) | – | – | –
6 | Nc1nc(N)c(N=O)c(OCC2CCCCC2)n1 | inactive | 6.51 µM (active) and 6.61 µM (active) | 8.2 µM (active) and 8.33 µM (active) | – | – | –
7 | CC#CC(=O)Nc1ccc2ncnc(Nc3cccc(Br)c3)c2c1 | inactive | 1.46 µM (active) | 1.46 µM (active) and 580 nM (active) | – | – | –
8 | c1cc(-c2cc(C3CCNCC3)[nH]n2)ccn1 | inactive | inactive | inactive | – | – | –
9 | CCOC(=O)C(=O)c1csc(NC=O)n1 | inactive | inactive | inactive | – | – | –
10 | COc1ccc(-c2cnc(-c3cccc4c3-c3ccccc3C4=O)o2)cc1 | inactive | 0.0893 µM (active) | 0.0709 µM (active) | – | – | –
11 | Cc1cc(Nc2ncc3cc(-c4c(Cl)cccc4Cl)c(=O)n(C)c3n2)ccc1F | inactive | 0.461 µM (active) | 0.517 µM (active) | – | – | –
12 | Cn1cc(-c2cnc3ccc4ccc(CS(=O)(=O)NCc5ccccn5)cc4c(=O)c3c2)cn1 | inactive | 14.6 µM (active) | 11.6 µM (active) | – | – | –
13 | O=C(O)c1ccc(OCCCOc2ccc(C(=O)O)cc2)cc1 | inactive | inactive | inactive | – | – | –
14 | FC(F)(F)c1nnc2c(Sc3ccccc3)nc3ccc(Cl)cc3n12 | inactive | 1.46 µM (active) | 0.731 µM (active) | – | – | –
15 | O=C(O)CCC(=O)O | inactive | inactive | inactive | – | – | –
16 | COC(=O)C(Cc1ccc(OCCn2c(=O)sc3cc(C(=O)c4ccccc4)ccc32)cc1)C(=O)OC | inactive | 23.1 µM (active) | 18.4 µM (active) | – | – | –
17 | N[C@@H](CCNCc1ccc(Cl)cc1)C(=O)N1CCCCC1 | inactive | inactive | inactive | – | – | –
18 | O=C(Nc1nnc(-c2ccc3c(c2)OCCO3)o1)C1CCCCC1 | inactive | inactive | inactive | – | – | –
19 | O=C(O)c1cccc(S(=O)(=O)N2CCc3ccccc3C2)c1 | inactive | inactive | inactive | – | – | –
20 | CCCCc1ccc(C(=O)Nc2cc(-c3ccc(Cl)cc3)nn2-c2ccc(Cl)cc2)cc1 | inactive | inactive | inactive | – | – | –
21 | Cc1cc(F)ccc1-c1nc(NCCN=C(N)NC#N)nc2c1ccc(=O)n2-c1c(F)cccc1F | inactive | 14.6 µM (active) | 14.6 µM (active) | – | – | –
22 | Nc1nc(Cl)nc2c1ncn2[C@@H]1O[C@H](CO)[C@@H](O)[C@@H]1F | inactive | 106 nM (active) and 263 nM (active) | 188 nM (active) and 332 nM (active) | – | – | –
23 | OC[C@H]1O[C@@H](O[C@@H]2[C@@H](CO)O[C@](O)(CO)[C@H]2O)[C@H](O)[C@@H](O)[C@H]1O | inactive | inactive | inactive | – | – | –
24 | COc1cc(C(=O)NC2CCN(C)CC2)ccc1Nc1ncc2c(n1)N(C1CCCC1)CC(F)(F)C(=O)N2C | inactive | 0.0231 µM (active) | 0.0103 µM (active) | – | – | –
25 | COc1ccc(CCO[C@@H]2CCCC[C@H]2N2CC[C@@H](O)C2)cc1OC | inactive | inactive | inactive | – | – | –
26 | COc1ccc(C(=O)c2ccccc2)c(O)c1 | inactive | inactive | inactive | – | – | –
27 | O=C(NCCCCN1CCN(c2cccc(Cl)c2Cl)CC1)c1cc2ccccc2s1 | 2.82 µM (active) | 23.1 µM (active) | 23.1 µM (active) | – | – | –
28 | C[C@@H](NC(=O)C(=O)c1c[nH]c2ccc([N+](=O)[O-])cc12)c1ccccc1 | inactive | inactive | 4.11 µM (active) | – | – | –
29 | CC(C)(C)NCc1cc(Nc2ccnc3cc(Cl)ccc23)c2c(c1O)CCCC2 | – | – | – | -5.38% [at 11.5 µM] (inactive) | 90.1% [at 0.588 µM] (inactive) | 102% [at 0.588 µM] (inactive)
30 | CC(C)c1noc(C2CCN(c3ncnc(Nc4ccc(S(C)(=O)=O)cc4F)c3[N+](=O)[O-])CC2)n1 | inactive | inactive | inactive | – | – | –
